Compound activity: PubChem, The Scripps Research Institute Molecular Screening Center
Most compounds without a hit are left out; they make up all but 3.4% or so of the library.
MITF inh: inhibitors of human MITF. inhibition, % at 2.6 µM. AID 1259374. O75030. 0.91% of 650,000 active. AlphaScreen MITF homodimerization, bead proximity signal; in the data active means inhibition above about 50%
Target sequence (O75030 whole entry, looked up): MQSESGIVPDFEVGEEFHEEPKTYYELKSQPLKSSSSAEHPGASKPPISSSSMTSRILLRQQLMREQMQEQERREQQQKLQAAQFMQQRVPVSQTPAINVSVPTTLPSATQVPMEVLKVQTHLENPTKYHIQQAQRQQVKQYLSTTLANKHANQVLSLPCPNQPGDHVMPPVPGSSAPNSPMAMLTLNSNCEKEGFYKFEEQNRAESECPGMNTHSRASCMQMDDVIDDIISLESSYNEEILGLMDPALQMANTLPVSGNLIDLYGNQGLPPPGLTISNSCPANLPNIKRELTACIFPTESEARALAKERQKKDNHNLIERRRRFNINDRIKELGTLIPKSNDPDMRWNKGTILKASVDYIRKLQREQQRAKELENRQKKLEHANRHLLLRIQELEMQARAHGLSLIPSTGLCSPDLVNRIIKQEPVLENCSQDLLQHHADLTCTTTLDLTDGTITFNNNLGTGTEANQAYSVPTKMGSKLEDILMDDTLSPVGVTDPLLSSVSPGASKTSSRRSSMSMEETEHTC
FBW7 activator: human FBW7 E3 ligase activation, primary screen | Q969H0 | AlphaScreen FBW7–phospho-cyclin E peptide binding, activator screen | normalized activity (activation), % at 26.1 µM | 0.13% of 650,000 active; in the data active means normalized activity above about 1.9%;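 further: purified mutant Fbw7 with reduced substrate affinity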
GPR151 ag: activators of human GPR151; Q8TDV0; PathHunter beta-arrestin GPR151 cells, luminescence; activation, % at 11.2 µM; 1% of 650,000 active; in the data active means activation above about 4.9%
TEAD-YAP block: TEAD-YAP interaction inhibition; HEK-TIYL cells, TEAD-Gal4/YAP UAS-luciferase luminescence; 1.4% of 640,000 active; AID 1259422; inhibition, % at 9.12 µM; in the data active means inhibition above about 32%
MITF confirm: confirmation of human MITF inhibitors | 16% of 4,700 active | shares compounds with MITF inh | AlphaScreen MITF homodimerization, biotin/His-MITF beads | inhibition, % at 2.6 µM;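 active means inhibition above a cutoff derived from the DMSO control wells, cut at about 28% in these data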;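 further: inhibitors lower the bead chemiluminescence by keeping MITF from dimerizing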
AlphaScreen DR: counter-screen: compounds optically interfering with AlphaScreen | shares compounds with MITF inh | AlphaScreen optical interference counterscreen, cell-free | IC50, µM | 6% of 480 active | AID 1259373; call rule not given here
AlphaScreen intf2: counter-screen: compounds optically interfering with AlphaScreen | shares compounds with MITF inh | LysRS AlphaScreen counterscreen, signal interference, triplicate | inhibition, % at 2.6 µM | 7.6% of 4,700 active | AID 1259376;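 active means inhibition above a cutoff derived from the DMSO control wells, cut at about 30% in these data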
A number is an active result; 0 = inactive; - = no result given.

SMILES | MITF inh | FBW7 activator | GPR151 ag | TEAD-YAP block | MITF confirm | AlphaScreen intf2 | others
c1cncc(-c2nc(Cc3cccs3)no2)c1 | 0 | 0 | 0 | 0 | - | -
O=C1CC(N2CCN(S(=O)(=O)c3ccccc3F)CC2)C(=O)N1c1ccccc1F (stereo not given) | 79 | 0 | 0 | 0 | 0 | 0
Fc1ccc(CN2CCN(C3CCC(c4ccccc4)CC3)CC2)cc1 (stereo not given) | 65.8 | 0 | 0 | 0 | 0 | 0
C=Cn1ccnc1P(c1ccccc1)c1nccn1C=C | 104 | 0 | 0 | 0 | 110 | 100
CN1CCCN(Cc2c(Cl)cccc2Cl)CC1 | 63 | 0 | 0 | 0 | 0 | 0
O=[N+]([O-])c1cc2c(cc1CNCCCN1CCOCC1)OCO2 | 59 | 0 | 0 | 0 | 0 | 0
O=C(Nc1nnc(-c2ccc3c(c2)OCCO3)o1)c1ccc(F)cc1 | 0 | 0 | 0 | 0 | - | -
CC12C(=O)N(c3ccc(C(=O)O)cc3)C(=O)C1C1C=CC2C1 (stereo not given) | 0 | 0 | 0 | 0 | - | -
CCOC(=O)c1sc(-c2ccccc2)cc1NC(=O)c1cc2ccccc2cc1OC | 0 | 0 | 0 | 0 | - | -
COc1cccc(CNC(=O)c2cc3ccc(-c4ccncc4)cc3[nH]2)c1 | 0 | 0 | 0 | 0 | - | -
COc1ccc(-c2c(NC(=O)CN3CCCC(C)C3)oc3ccccc3c2=O)cc1OC (stereo not given) | 91 | 0 | 0 | 0 | 0 | 0
c1ccc(CN2CCCC2c2nc(-c3ccncc3)n[nH]2)nc1 (stereo not given) | 101 | 0 | 0 | 0 | 92 | 100
Cc1ncc(CO)c2cc(C(=O)Nc3cccc(Cl)c3)c(=N)oc12 | 0 | 0 | 0 | 0 | - | -
O=C(CN1CCN(Cc2nc(-c3ccc(F)cc3)cs2)CC1)NCc1ccco1 | 70 | 0 | 0 | 0 | 0 | 0
O=C(c1ccncc1)N1CCN(Cc2ccc3ccccc3c2)CC1 | 79.3 | 0 | 0 | 0 | 0 | 0
Cc1ccc(-n2cc(-c3ccccc3)c3c(N4CCC(C(N)=O)CC4)ncnc32)cc1 | 0 | 0 | 0 | 0 | - | -
Cc1cccc(OCc2nnc(SCC(=O)N3CCOCC3)n2C)c1 | 0 | 0 | 0 | 0 | - | -
O=[N+]([O-])c1cc(CN2CCOCC2)c2cccnc2c1O | 106 | 0 | 0 | 0 | 107 | 99
CCN1CCN(CCOc2ccc(Cl)cc2Br)CC1 | 56.6 | 0 | 0 | 0 | 0 | 0
Cc1ccc(OCCCN2CCNCC2)c(Cl)c1 | 0 | 0 | 0 | 0 | - | -
Cc1cc(N2CCOCC2)nc2ccc(NC(=O)c3ccc(C(C)(C)C)cc3)cc12 | 0 | 0 | 0 | 0 | - | -
CC(C)CCNC(=O)CN1CCN(Cc2ccc(Cl)cc2)C1=O | 0 | 0 | 0 | 0 | - | -
O=C(Nc1ccc(Cl)c(Cl)c1)c1ccc(F)c(S(=O)(=O)N2CCN(C3CCCCC3)CC2)c1 | 0 | 0 | 0 | 0 | - | -
COc1ccc(-c2cccc3c2OC(CNC(=O)c2ccnn2C)C3)nn1 (stereo not given) | 0 | 0 | 0 | 0 | - | -
COc1ccc(OC)c(CN2CCN(Cc3ccccc3C)CC2)c1 | 51 | 0 | 0 | 0 | 0 | 0
SMILES | MITF inh | FBW7 activator | GPR151 ag | TEAD-YAP block | MITF confirm | AlphaScreen intf2 | others
Cc1cc(C)c(S(=O)(=O)N(CC(=O)NCc2cccnc2)C2CCCCC2)c(C)c1 | 0 | 0 | 0 | 0 | - | -
CCN1CCCC1CNCC(O)COc1ccccc1 (stereo not given) | 56 | 0 | 0 | 0 | 0 | 0
COc1ccc(C(=O)N(Cc2nc(-c3ccc(C)cc3)no2)C(C)C)cc1[N+](=O)[O-] | 55 | 0 | 0 | 0 | 0 | 0
Cc1ccccc1CN1CCN(CC2CC=CCC2)CC1 (stereo not given) | 68.0 | 0 | 0 | 0 | 0 | 0
COc1cc(NC(=O)c2cccc([N+](=O)[O-])c2C)ccc1NC(=O)c1ccco1 | 0 | 0 | 0 | 0 | - | -
CCOC(=O)c1c(NC(=O)CSc2nnc(CNC(=O)c3c(F)cccc3Cl)n2C)sc2c1CCCC2 | 0 | 0 | 0 | 0 | - | -
Cc1ccc(-n2c(-c3ccco3)n[nH]c2=S)cc1C | 0 | 0 | 0 | 0 | - | -
Fc1ccccc1CN1CCN(C2CCCCC2)CC1 | 61 | 0 | 0 | 0 | 0 | 0
CC1(C(=O)N/N=C/c2cccnc2)CC1(Cl)Cl (stereo not given) | 60 | 0 | 0 | 0 | 0 | 0
CCC(C)NCCOc1ccc(Br)cc1 (stereo not given) | 75.7 | 0 | 0 | 0 | 0 | 0
CCN(CC)C(=O)C1c2cc(OC)c(OC)cc2C(=O)N2CCc3ccccc3C12 (stereo not given) | 0 | 0 | 0 | 0 | - | -
Fc1ccc(CN2CCN(CC3CC4C=CC3C4)CC2)cc1 (stereo not given) | 79 | 0 | 0 | 0 | 0 | 0
O=[N+]([O-])c1cccc(CN2CCN(Cc3ccccn3)CC2)c1 | 101 | 0 | 0 | 0 | 0 | 0
COc1cc(OC)c(OC)cc1CN1CCN(C(=O)c2cccc(Cl)c2)CC1 | 0 | 0 | 0 | 0 | - | -
COc1cccc(CN2CCC(N3CCN(c4ccccc4F)CC3)CC2)c1 | 73 | 0 | 0 | 0 | 0 | 0
COc1cccc(C(=O)N2CCN(Cc3ccc(Br)cc3)CC2)c1 | 61.3 | 0 | 0 | 0 | 0 | 0
N=C1c2ccccc2CN1NC(=O)COc1ccc(Cl)cc1Cl | 0 | 0 | 0 | 0 | - | -
c1cnc(Nc2nc(Nc3ccc4c(c3)OCO4)c3ncn(-c4ccsc4)c3n2)cn1 | 0 | 0 | 0 | 0 | - | -
O=S(=O)(CCOc1ccccc1)Nc1ccc2c(c1)Cc1ccccc1-2 | 0 | 0 | 0 | 0 | - | -
CCOc1ccccc1N1CCN(CC(O)COCc2ccccc2OC)CC1 (stereo not given) | 74.1 | 0 | 0 | 0 | 0 | 0
COC(=O)c1ccc(/C=N/NC(=O)C2COc3ccccc3O2)cc1 (stereo not given) | 0 | 0 | 0 | 0 | - | -
COc1ccc2oc(=O)c(-c3nnc(Nc4ccc(Oc5ccc6ccccc6c5Cl)c(Cl)c4)s3)cc2c1 | 0 | 0 | 0 | 0 | - | -
N#Cc1ccc(NC(=O)CN2CCN(c3ccc(C(F)(F)F)cc3[N+](=O)[O-])CC2)cc1 | 0 | 0 | 0 | 0 | - | -
CCOc1ccccc1OCCOCCNCc1ccccc1 | 82 | 0 | 0 | 0 | 0 | 0
CCOc1ccc(/C=c2\sc3n(c2=O)C(c2ccccc2OC)C(C(C)=O)=C(C)N=3)cc1OC (stereo not given) | 0 | 0 | 0 | 0 | - | -
SMILES | MITF inh | FBW7 activator | GPR151 ag | TEAD-YAP block | MITF confirm | AlphaScreen intf2 | others
c1ccc(CCCN2CCN(Cc3cccnc3)CC2)cc1 | 83.4 | 0 | 0 | 0 | 0 | 0
CC(=O)c1ccccc1OCCCCN1CCN(C)CC1 | 82 | 0 | 0 | 0 | 0 | 0
O=c1c(-c2ccc(O)cc2)coc2cc(OC3OC(CO)C(O)C(O)C3O)cc(O)c12 (stereo not given) | 0 | 0 | 0 | 0 | - | -
O=[N+]([O-])c1ccc(N2CCCc3ccccc32)c([N+](=O)[O-])c1 | 61.5 | 0 | 0 | 0 | 46.6 | 40.5
Fc1ccc(-c2cc(NCCCN3CCOCC3)nc(-c3ccccn3)n2)cc1 | 0 | 0 | 0 | 0 | - | -
O=C(Cc1cccs1)N1CCC(Cn2cnc3ccccc32)CC1 | 65 | 0 | 0 | 0 | 0 | 0
